Laboratory results published in PubChem BioAssay AID504447 (The Scripps Research Institute Molecular Screening Center, 2011).
Measured potencies and affinities stand elsewhere. Activity calls are given as the source filed them. How the calls were made is not given here.

Each compound was assayed against Peroxisome proliferator-activated receptor gamma (Homo sapiens) (UniProt P37231) (assay: PPARg transcriptional activation, reporter cells – cell-based, luminescence, assay provider, dose response (AID 504447)). Conditions: luciferase luminescence, partial agonism; series mostly up to 5 µM.
Peroxisome proliferator-activated receptor gamma (Homo sapiens), sequence (P37231 whole entry, looked up): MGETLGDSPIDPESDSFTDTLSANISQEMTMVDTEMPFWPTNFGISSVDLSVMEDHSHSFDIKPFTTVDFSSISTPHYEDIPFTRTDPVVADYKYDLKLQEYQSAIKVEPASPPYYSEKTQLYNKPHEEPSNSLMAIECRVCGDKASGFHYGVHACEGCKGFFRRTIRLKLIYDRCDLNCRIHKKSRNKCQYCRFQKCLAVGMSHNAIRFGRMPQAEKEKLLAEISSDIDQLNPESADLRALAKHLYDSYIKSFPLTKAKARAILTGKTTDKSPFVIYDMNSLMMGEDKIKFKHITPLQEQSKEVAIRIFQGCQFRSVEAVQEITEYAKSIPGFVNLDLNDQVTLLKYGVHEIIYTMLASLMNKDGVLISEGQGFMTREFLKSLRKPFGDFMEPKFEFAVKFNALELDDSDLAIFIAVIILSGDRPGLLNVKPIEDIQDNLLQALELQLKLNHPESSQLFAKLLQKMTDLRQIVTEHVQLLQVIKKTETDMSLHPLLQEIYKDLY

outcome, inactive:
COc1cc(C2/C(=C(/O)c3ccc(F)cc3)C(=O)C(=O)N2CCCC(=O)O)ccc1O (stereo unspecified)
O=c1c2cn(Cc3ccc(F)cc3)c3ccc(F)cc3c-2nn1Cc1ccc(F)cc1
O=c1c2cn(Cc3ccc(F)cc3)c3ccccc3c-2nn1Cc1ccc(F)cc1
CC(C)OC(=O)CCN1C(=O)/C(=C/c2ccccc2)SC1=S
Cc1ccc(-c2nnc(Nc3ccc(O)cc3)c3ccccc23)cc1S(=O)(=O)NCCO
COc1ccc(CN(Cc2ccccn2)C(=O)CN2C(=O)C(C)Oc3ccccc32)cc1 (stereo unspecified)
Cc1ccc2nc(N3C(=O)C(O)=C(C(=O)c4ccco4)C3c3cccc(O)c3)sc2c1 (stereo unspecified)
O=C(O)COc1ccccc1/C=C1\SC(=S)N(NC(=O)c2ccccc2O)C1=O
O=C(O)CCN1C(=O)/C(=C/c2ccccc2Cl)SC1=S
COc1cc(/C=C(\NC(=O)c2ccccc2)C(=O)NC(C(=O)O)c2ccccc2)cc(OC)c1OC (stereo unspecified)
O=C(CSc1nc(=O)n(CCCN2CCOCC2)c2c1CCC2)Nc1cccc(F)c1
O=C(O)CCN1C(=O)/C(=C/c2ccccc2)SC1=S
Cc1ccccc1NC(=O)CC1C(=O)Nc2ccccc2N1CC(=O)N(C)C1CCS(=O)(=O)C1 (stereo unspecified)
O=C(CNC(=O)c1nc[nH]c1C(=O)N1CCc2ccccc2C1)OCc1ccccc1
O=C(NC(Cc1ccccc1)C(=O)N1CCN(c2ccccc2O)CC1)c1ccccc1 (stereo unspecified)
Cc1ccc2[nH]c(=O)c(CN(Cc3cccs3)Cc3nnnn3CC3CCCO3)cc2c1 (stereo unspecified)
